{
  "source": "PubChem BioAssay (NCATS)",
  "note": "Values joined by “and” are separate entries in the source; they are usually repeats but may differ in a detail not shown here. Equal values may be shown once. Inconclusive results are not listed. Unmarked numbers belong to inactive results. Active and inactive are the calls of the source. Calls follow the shape of the dose curve; as a rule, active = well fitted activation curve with a large enough effect; inconclusive = small, poorly fitted or top-dose-only effect; inactive = no such curve, though single readings can be large or run the other way. Peptide text beside a SMILES is read from it. * marks the point of attachment. AMC = Cc1cc(=O)oc2cc(N*)ccc12; Cbz = O=C(OCc1ccccc1)*",
  "data": [
    {"molecular_target": "Cellular tumor antigen p53 (Homo sapiens) (UniProt P04637)", "sequence (P04637 whole entry, looked up)": "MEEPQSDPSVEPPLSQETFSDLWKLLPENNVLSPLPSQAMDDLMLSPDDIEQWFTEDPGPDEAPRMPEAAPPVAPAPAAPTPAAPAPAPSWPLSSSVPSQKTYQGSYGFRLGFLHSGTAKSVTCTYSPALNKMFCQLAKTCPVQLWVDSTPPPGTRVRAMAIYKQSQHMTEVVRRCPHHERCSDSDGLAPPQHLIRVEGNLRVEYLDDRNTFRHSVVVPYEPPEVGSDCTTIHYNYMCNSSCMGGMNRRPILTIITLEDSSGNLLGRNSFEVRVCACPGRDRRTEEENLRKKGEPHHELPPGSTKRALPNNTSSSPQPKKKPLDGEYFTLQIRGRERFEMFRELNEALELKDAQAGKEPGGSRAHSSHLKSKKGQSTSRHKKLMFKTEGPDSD", "experiment": "Primary qHTS for small molecule compounds that upregulate eGFP-tagged delta133p53alpha (in N-terminal) cells. (AID 2060322); also: nearly all actives have a fitted effect of over 75% in size; also: potency is read from the fitted curve at half-maximal effect;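 as to activation: cells pre-induced with doxycycline then dosed without doxycycline; series mostly up to about 56 µM; 0% = DMSO vehicle and 100% = reference activator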", "conditions": "NCI-H358 eGFP-delta133p53alpha fluorescence, 24 h; activation: stronger effect = higher value", "from_the_text": "Assay Development and Screening Technology\nNational Center for Advancing Translational Sciences (NCATS),\nNational Institute of Health (NIH), Rockville, Maryland\nCellular senescence (CS) is one of the hallmarks of aging and age-related diseases. Senescent cells are characterized by an irreversible growth arrest, an increase in senescence-associated beta-galactosidase (SA-beta-gal) activity and p16INK4a expression, an activation of the DNA damage response pathways, and the emergence of a senescence-associated secretory phenotype (SASP).\nDelta133p53alpha, a human/primate-specific p53 protein isoform, delays or inhibits the induction of CS and SASP in various types of human cells, including progeria-derived fibroblasts, primary normal astrocytes, and CD8+ T lymphocytes. Induction of delta133p53alpha with small molecule compounds may provide therapeutic opportunities for inhibition of senescence/SASP-associated pathologies in progeria syndromes, astrocyte-mediated neuroprotection in neurodegenerative diseases, and possibly prevention and treatment of a wider range of senescence- and aging-associated diseases.\nHere we report the development and validation of a cell-based quantitative high throughput screening (qHTS) assay in 1,536-well format. This qHTS assay uses the NCI-H358 cell line with doxycycline-inducible expression of enhanced green fluorescent protein (eGFP)-tagged delta133p53alpha, which allows efficient and highly quantitative measurement of the protein levels.\nPROTOCOL TABLE (as described by Inglese J, Shamu CE and Guy RK. 2007)\nSEQUENCE No. (e.g., 1, 2, 3, etc.); […] (e.g., Cells, Incubation, Reagent, etc.); VALUE; DESCRIPTION.\n1; Cells; 4uL; 800 doxycycline treated cells / well in doxycycline-free media, 1536-well black, clear-bottom low base Aurora microplates.\n2; Compounds; 23 nL; Kalypsis pin tool (Wako) equipped with 1536-well pin heads, 5-azacytidine positive control.\n3; Incubation; 24 hr; 37C, 5% CO2; 95% relative humidity.\n4; Aspiration; 1x; BioTek EL406 washer dispenser (Agilent).\n5; Fixing; 3.5% paraformaldehyde, BioTek EL406 washer dispenser (Agilent).\n6; Washing; 1x PBS; BioTek EL406 washer dispenser (Agilent).\n7; Nuclei staining; 1:1000 dilution of Hoechst 33342 (Thermofisher), BioTek EL406 washer dispenser (Agilent).\n8; Incubation; 20 min; in the dark at room temperature.\n9; Washing; 2x, 1x PBS (ThermoFisher), BioTek EL406 washer dispenser (Agilent).\n10; Reagent; 10 uL; 1x PBS per well, sealed with clear adhesive tape.\nNOTES (numbers refer to sequence numbers above).\n1. NCI-H358 cells expressing eGFP-tagged delta133p53alpha were grown in T75 culture flasks and treated with doxycycline for 24h, at 10 ng/ml for eGFP-D133p53a cells (N-terminal cell) and 100 ng/ml for D133p53a-eGFP cells (C-terminal cells). Cells were trypsinized, counted using a Counted 3 Automated Cell Counter (Thermo Fisher), and diluted to a concentration of 200,000 cells/ml. A Multidrop Combi Reagent Dispenser (ThermoFisher) was used to dispense 800 cells/well in […] of doxycycline-free media, into 1536-well black/clear bottom low base plates (AuroraMicroplates).\n2. After plating cells, 23 nl of compound library, DMSO vehicle control or positive control (5-azacytidine) were transferred by Pin Tool (Wako). The plate map layout was the same for each plate: (column 1) non-doxycycline treated cells + DMSO vehicle control; (column 2) doxycycline treated cells + DMSO vehicle control baseline; (column 3) doxycycline treated cells + positive control 57.5 uM final concentration 5-azacytidine; (column 4) doxycycline treated cells + serial dilution of 5-azacytidine, 16-point 1:2 titration spanning 1.8 nM to […] final concentration; (columns 5-48) doxycycline treated cells + titration of library compounds.\n3. Cells were incubated at 37 °C, 5 % CO2, 95% RH with breathable metal lid for 24h.\n4-10. […] After two washes, 10 ul of 1X PBS (Thermo Fisher) was dispensed to each well. Clear adhesive plate seals (VWR) were applied and plates stored at 4 °C.\n11. […]", "values": [
      {"smiles": "Cc1csc(NC(=O)c2ccc(COc3cccc(Cl)c3)o2)n1", "activation": "-9.67%"},
      {"smiles": "CC1(C)C[C@H](O)C[C@@]2(C)OC(=O)C=C12", "activation": "19.6%"},
      {"smiles": "CCC(=O)N1CCOc2c(cc(-c3ccc(OC)c(OC)c3)cc2OC[C@H]2CCCN(C)C2)C1", "activation": "-0.477%"},
      {"smiles": "CCNC(=O)[C@@H]1CCCN1C(=O)[C@H](CCCN=C(N)N)NC(=O)[C@H](CC(C)C)NC(=O)[C@@H](CC(C)C)NC(=O)[C@H](Cc1ccc(O)cc1)NC(=O)[C@H](CO)NC(=O)[C@H](Cc1c[nH]c2ccccc12)NC(=O)[C@H](Cc1cnc[nH]1)NC(=O)[C@@H]1CCC(=O)N1", "activation": "7%"},
      {"smiles": "Clc1cc2c(NC3CCCC3)nnc(-c3ccncc3)c2cc1Cl", "activation": "-9%"},
      {"smiles": "CCCC1=CC2=C(CO1)C(=O)C(C)(O)C(OC(=O)c1c(C)cc(OC)cc1O)C2", "note": "(stereo not given)", "activation": "-1.53%"},
      {"smiles": "CC1(CCOC2OC(CO)C(O)C(O)C2O)CCC23OC2(C1)C(O)CC1C(C)(C(=O)O)CCCC13C", "note": "(stereo not given)", "activation": "-13.7%"},
      {"smiles": "COc1c2c(c(C)c3c1C(=O)OC3)O[C@@]1(C)C[C@@H](OC(C)=O)[C@]34O[C@](OC)(CC[C@]3(C)[C@H]1C2)OC4(C)C", "activation": "-5.36%"},
      {"smiles": "CN1CCN(c2cc3c(cc2F)c(=O)c(C(=O)O)cn3-c2ccc(F)cc2)CC1", "activation": "20.1%"},
      {"smiles": "O=C(c1c(F)ccc(NS(=O)(=O)N2CC[C@@H](F)C2)c1F)c1c[nH]c2ncc(-c3cnc(C4CC4)nc3)cc12", "activation": "17%"},
      {"smiles": "NS(=O)(=O)c1ccc(Nc2nc(OCC3CCCCC3)c3[nH]cnc3n2)cc1", "activation": "-24.8%"},
      {"smiles": "O=C1CCC(=O)N(O)CCCCCNC(=O)CCC(=O)N(O)CCOCCNC(=O)CCC(=O)N(O)CCCCCN1", "activation": "-16.8%"},
      {"smiles": "CC(C)C1(O)NC(=O)C(CC2(O)c3ccccc3N3C(=O)C(C)(C)NC32)n2c1nc1ccccc1c2=O", "note": "(stereo not given)", "activation": "-3.05%"},
      {"smiles": "O=C(/C=C/c1ccc(O)cc1)OCC1OC(O)C(OC2OC(CO)C(O)C(O)C2O)C(O)C1O", "note": "(stereo not given)", "activation": "-13%"},
      {"smiles": "CC1(C)OC(=O)C=C[C@@]2(C)C1CC(=O)[C@]1(C)C2CC[C@@]2(C)[C@H](c3ccoc3)OC(=O)[C@H]3O[C@]321", "note": "(stereo not given in full)", "activation": "-19.1%"},
      {"smiles": "NCC1CCC(C(=O)O)CC1", "note": "(stereo not given)", "activation": "20.7%"},
      {"smiles": "Cc1cc(=O)oc2cc(NC(=O)[C@H](CCC(=O)O)NC(=O)[C@H](CC(C)C)NC(=O)[C@H](CC(C)C)NC(=O)OCc3ccccc3)ccc12", "note": "(Cbz-Leu-Leu-Glu-{AMC})", "activation": "2.33%"},
      {"smiles": "CN1CC[C@H](c2c(O)cc(O)c3c(=O)cc(-c4ccccc4Cl)oc23)[C@H](O)C1", "Potency": "110 nM (active)"},
      {"smiles": "COc1cc(C[C@H]2C(=O)OC[C@@H]2Cc2ccc(OC)c(OC)c2)ccc1O", "activation": "19.6%"},
      {"smiles": "C[n+]1cc2c3c(ccc2c2ccc4cc5c(cc4c21)OCO5)OCO3", "Potency": "1.9 µM (active) and 2.39 µM (active)"},
      {"smiles": "CC(=O)O[C@@H]1C[C@]2(C)[C@@]3(CCC4[C@@]5(C)CC[C@H](O[C@@H]6O[C@H](C(=O)O)[C@@H](O)[C@H](OC7OC(CO)C(O)C(O)[C@H]7O[C@@H]7O[C@@H](C)[C@H](O)[C@@H](O)[C@H]7O[C@@H]7OC[C@](O)(CO)[C@H]7O)[C@H]6OC6OC(CO)C(O)C(O)C6O)C(C)(C)C5CC[C@]42C)OC[C@@]12CCC(C)(C)CC23", "note": "(stereo not given in full)", "activation": "-16%"},
      {"smiles": "NCCOc1cc(C(=O)Nc2cc(OCCN)c3ccccc3n2)nc(C(=O)Nc2cc(OCCN)c3ccccc3n2)c1", "Potency": "193 nM (active)"},
      {"smiles": "CC1(C)S[C@@H]2[C@H](N=CN3CCCCCC3)C(=O)N2[C@H]1C(=O)O", "activation": "-11.9%"},
      {"smiles": "C[C@@H](NC(=O)[C@H](O)c1cc(F)cc(F)c1)C(=O)N[C@@H]1C(=O)N(C)c2ccccc2-c2ccccc21", "activation": "-6.21%"},
      {"smiles": "C[C@H]1O[C@@H](O[C@H]2CC[C@@]3(C)[C@H](CC[C@@H]4[C@@H]3C[C@@H](O)[C@]3(C)[C@@H](C5=CC(=O)OC5)CC[C@]43O)C2)C[C@H](O)[C@@H]1O[C@H]1C[C@H](O)[C@H](O[C@H]2C[C@H](O)[C@H](O[C@@H]3O[C@H](CO)[C@@H](O)[C@H](O)[C@H]3O)[C@@H](C)O2)[C@@H](C)O1", "Potency": "1550 nM (active)"},
      {"smiles": "CN(N=O)C(=O)N[C@H]1C(O)OC(CO)[C@@H](O)[C@H]1O", "note": "(stereo not given in full)", "activation": "25.8%"},
      {"smiles": "CCc1c[nH]c2ncnc(N3CC[C@](N)(CNC(=O)c4ccc(F)cc4F)C3)c12", "activation": "22.3%"},
      {"smiles": "NC(=NCc1ccccc1)NC(=O)c1nc(Cl)c(N)nc1N", "activation": "0.24% and 2.72%"},
      {"smiles": "O=c1nc(-c2ccccn2)sc2ccccc12", "activation": "-10.5%"},
      {"smiles": "CC(C)(O)C(O)C(=O)OCc1ccc(O[C@@H]2O[C@H](CO)[C@@H](O)[C@H](O)[C@H]2O)cc1", "note": "(stereo not given in full)", "activation": "8.4%"},
      {"smiles": "OC1(c2ccccc2)CCNCC1", "activation": "0.565%"},
      {"smiles": "O=C(OC[C@H]1O[C@H](O[C@]2(CO)O[C@H](CO)[C@@H](O)[C@@H]2O)[C@H](O)[C@@H](O)[C@@H]1O)c1ccccc1", "activation": "0.763%"},
      {"smiles": "CC(C)(C)NC(=O)[C@H]1CN(Cc2cccnc2)CCN1C[C@@H](O)C[C@@H](Cc1ccccc1)C(=O)N[C@H]1c2ccccc2C[C@H]1O", "activation": "18.3%"},
      {"smiles": "CC(O)CCc1ccc(O[C@@H]2O[C@H](CO)[C@@H](O)[C@H](O)[C@H]2O)cc1", "note": "(stereo not given in full)", "activation": "-10.7%"},
      {"smiles": "Cc1cc2nc(NCCCO)n(CC(=O)c3cc(C(C)(C)C)c(O)c(C(C)(C)C)c3)c2cc1C", "activation": "5%"},
      {"smiles": "O=C1COc2nccc(-c3ccccc3F)c2CN1Cc1cc(C(F)(F)F)cc(C(F)(F)F)c1", "activation": "-4.77%"},
      {"smiles": "CC(NC(CCc1ccccc1)C(=O)O)C(=O)N1C(=O)N(C)CC1C(=O)O", "note": "(stereo not given)", "activation": "-13.4%"},
      {"smiles": "N#C[C@@H]1C[C@H](F)CN1C(=O)CNC1[C@H]2CN(C(=O)c3ccc(F)cc3)C[C@@H]12", "note": "(stereo not given in full)", "activation": "-1%"},
      {"smiles": "Cc1cc(C(=O)Nc2cc(Oc3ccc4nc(NC(=O)C5CC5)cn4n3)ccc2C)n(C)n1", "Potency": "16900 nM (active)"},
      {"smiles": "C=CC(=O)N1CCN(C(=O)CNc2cc(I)c(Cl)cc2O)CC1", "activation": "8.59%"}
    ]}
  ]
}
